Data: PubChem BioAssay (EPA / NIEHS)
Results filed as inconclusive are left out. The source made the active and inactive calls. The calls were made as follows, unless noted: active = hit-call score of the fitted dose curve at least 0.9, where 1 is the maximum; inactive = score below 0.9.

Key:
[1] = APR_HepG2_CellCycleArrest_1hr: Apredica 1-hour HepG2 Assay for Cell Cycle Arrest (AID 2282666); settings: high-content imaging, actives raise or lower the signal
Outline: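 HepG2 cells exposed for 1 h to 0.39–200 uM compound (0.5% DMSO). Fixed, Hoechst-stained nuclei imaged by ArrayScan; DNA content quantified by Cell Cycle analysis; bidirectional fit against DMSO.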

[2] = ACEA_ER_80hr: ACEA Biosciences xCELLigence Real-Time Cell Analysis on Estrogen Receptor Agonism for Proliferation (AID 2282667; active = hit-call score of the fitted dose curve at least 0.9, where 1 is the maximum); settings: T47D proliferation, impedance (xCELLigence), 80 h
Outline: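 Estrogen-driven proliferation is captured as electrode impedance in T47D cells 80 h after compound addition. Test articles ran at 8 concentrations, 1:4 dilutions from 100 uM final, in two replicate plates.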

[3] = APR_HepG2_p53Act_1hr: Apredica 1-hour HepG2 Assay for p53 Activation (AID 2282671); settings: high-content imaging, actives raise or lower the signal
Outline: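 HepG2 cells treated 1 h with compound at 0.39–200 uM (10 concentrations, duplicate) in 0.5% DMSO. Formaldehyde-fixed, permeabilised cells immunostained for p53 with Hoechst 33342; high-content imaging, bidirectional fit versus DMSO.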

[4] = APR_HepG2_MitoticArrest_1hr: Apredica 1-hour HepG2 Assay for Mitotic Arrest (AID 2282672); settings: high-content imaging, actives raise or lower the signal
Outline: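 HepG2 cells exposed 1 hr to compounds at 0.39–200 uM (0.5% v/v DMSO final), then fixed in 3.7% formaldehyde and immunostained for phospho-histone H3 with Hoechst 33342. Mitotic arrest scored by automated fluorescence imaging, fitted bidirectionally versus DMSO.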

[5] = APR_HepG2_P-H2AX_1hr: Apredica 1-hour HepG2 Assay for H2AX Phosphorylation (AID 2282673); settings: high-content imaging, actives raise or lower the signal
Outline: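 HepG2 dosed 1 hr at 0.39-200 uM (0.5% DMSO final), duplicate. Fixed in 3.7% formaldehyde, Triton permeabilized, immunostained for phospho-histone H2A.x (1:200) with Hoechst 33342; ArrayScan 20x imaging, bidirectional fit vs DMSO.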

[6] = APR_HepG2_MitoMass_1hr: Apredica 1-hour HepG2 Assay for Mitochondrial Mass (AID 2282674); settings: high-content imaging, actives raise or lower the signal
Outline: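 HepG2 cells dosed 1 hr with 0.39-200 uM compound (0.5% DMSO), duplicate wells. Mitochondria stained with 250 nM MitoTracker Red CMXRos for 30 min before formaldehyde fixation, imaged at 20x by ArrayScan; bidirectional fit versus DMSO.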

[7] = APR_HepG2_MitoMembPot_1hr: Apredica 1-hour HepG2 Assay for Mitochondrial Membrane Potential (AID 2282675); settings: imaging, actives raise or lower the signal
Outline: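 HepG2 cells dosed 1 hour with 0.39–200 uM compound in duplicate, 0.5% DMSO final. MitoTracker Red CMXRos (250 nM, 30 min) loaded before formaldehyde fixation; fluorescence quantified by high-content imaging, bidirectional fitting versus DMSO.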

[8] = APR_HepG2_CellCycleArrest_24hr: Apredica 24-hour HepG2 Assay for Cell Cycle Arrest (AID 2282905); settings: imaging, actives raise or lower the signal;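 also: cell cycle arrest scored as ratio of 2N to 4N nuclear DNA content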
Outline: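 Cell cycle arrest is scored from nuclear DNA content measured by high-content imaging of Hoechst 33342-stained HepG2 cells following 24-hour treatment at ten concentrations up to 200 uM, with DMSO as baseline.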

[9] = APR_HepG2_StressKinase_1hr: Apredica 1-hour HepG2 Assay for Stress Kinase (AID 2282906); settings: HepG2 stress kinase (phospho-c-Jun) imaging, actives raise or lower the signal
Outline: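 HepG2 cells dosed 0.39-200 uM (0.5% DMSO) for 1 h, then formaldehyde-fixed. Stress kinase read by phospho-c-Jun immunofluorescence using high-content imaging; bidirectional fit vs DMSO.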

[10] = APR_HepG2_NuclearSize_24hr: Apredica 24-hour HepG2 Assay for Nuclear Size (AID 2282907); settings: high-content imaging, actives raise or lower the signal
Outline: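 Compounds in DMSO (final 0.5%) were added to human HepG2 hepatoma cells at ten concentrations up to 200 uM for 24 hr. Fixed nuclei were stained with Hoechst 33342, and nuclear diameter was quantified from automated images.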

[11] = APR_HepG2_MicrotubuleCSK_24hr: Apredica 24-hour HepG2 Assay for Microtubule CSK Stabilty (AID 2282909); settings: HepG2 microtubule cytoskeleton imaging, actives raise or lower the signal
Outline: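 Steps: dose HepG2 for 24 h (0.39–200 uM, 0.5% DMSO); fix 30 min in 3.7% formaldehyde at room temperature; permeabilize; stain alpha-tubulin 60 min; image microtubule cytoskeleton at 20x. Signal change fitted in both directions relative to DMSO.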

[12] = APR_HepG2_MitoticArrest_24hr: Apredica 24-hour HepG2 Assay for Mitotic Arrest (AID 2282910); settings: high-content imaging, actives raise or lower the signal
Outline: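 HepG2 cells, 24 h exposure at 0.39-200 uM (10 concentrations, duplicate, 0.5% DMSO). Fixed, stained for phospho-histone H3 with Hoechst; imaged by high-content microscopy, bidirectional fit versus DMSO.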

[13] = APR_HepG2_MitoMembPot_24hr: Apredica 24-hour HepG2 Assay for Mitochondrial Membrane Potential (AID 2282911); settings: imaging, actives raise or lower the signal
Outline: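 Mitochondrial dye uptake (MitoTracker Red CMXRos, 250 nM, 30 min pre-fixation) in HepG2 after 24 hr compound exposure, 0.39–200 uM; ArrayScan images at 20x, activity fitted in both directions relative to DMSO.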

[14] = APR_HepG2_MitoMass_24hr: Apredica 24-hour HepG2 Assay for Mitochondrial Mass (AID 2282912); settings: high-content imaging, actives raise or lower the signal
Outline: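 The liver line HepG2 was dosed in duplicate across a 0.39–200 uM series, with final DMSO held at 0.5% v/v, and harvested at 24 hr. High-content imaging measured mitochondrial dye staining.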

[15] = APR_HepG2_p53Act_24hr: Apredica 24-hour HepG2 Assay for p53 Activation (AID 2282913); settings: high-content imaging, actives raise or lower the signal;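 also: p53 protein immunofluorescence averaged per cell in HepG2 with Hoechst nuclei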
Outline: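 Following 24 hr dosing of HepG2 at 0.39–200 uM, the cells undergo formaldehyde fixation, Triton permeabilization and multiplexed antibody labeling that includes p53 (Cy5). Signal from the imaging is referenced to DMSO solvent controls.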

[16] = APR_HepG2_CellCycleArrest_72hr: Apredica 72-hour HepG2 Assay for Cell Cycle Arrest (AID 2282914); settings: high-content imaging, actives raise or lower the signal
Outline: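 Using multiplexed high-content imaging, HepG2 nuclei stained with Hoechst 33342 (2 ug/mL) were analysed for DNA content after fixation and permeabilization. Treatment lasted 72 hr across 0.39–200 uM in duplicate with final DMSO 0.5% v/v; DMSO served as negative control.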

[17] = APR_HepG2_CellLoss_24hr: Apredica 24-hour HepG2 Assay for Cell Loss (AID 2282908); settings: high-content imaging;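 as to AC50: fit in both directions so a hit may be cell loss or gain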
Outline: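 Cell number is quantified by fluorescence imaging of Hoechst 33342-stained nuclei following dosing at 0.39–200 uM in 0.5% DMSO. Curves are fitted in both directions from the DMSO baseline.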

[18] = APR_HepG2_NuclearSize_1hr: Apredica 1-hour HepG2 Assay for Nuclear Size (AID 2282670); settings: high-content imaging, actives raise or lower the signal
Outline: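 HepG2 cells dosed 1 hr with 0.39–200 uM compound (0.5% DMSO), formaldehyde-fixed, Hoechst 33342-stained and imaged at 20x; nuclear diameter from nuclear stain, fitted bidirectionally against DMSO.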

Measured: AC50

C=CC1(C)OC(=O)N(c2cc(Cl)cc(Cl)c2)C1=O (centres undefined)
inactive: [1] | [2] | [3] | [4] | [5] | [6] | [7] | [8] | [9] | [10] | [11] | [12] | [13] | [14] | [15] | [16]

CCON=C(CC)C1=C(O)CC(c2c(C)cc(C)cc2C)CC1=O (centres undefined)
inactive: [1] | [2] | [3] | [4] | [5] | [6] | [7] | [8] | [9] | [10] | [11] | [12] | [13] | [14] | [15] | [16]

Cc1c(F)c(F)c(COC(=O)C2C(/C=C(\Cl)C(F)(F)F)C2(C)C)c(F)c1F (centres undefined)
inactive: [1] | [2] | [3] | [4] | [5] | [7] | [8] | [9] | [10] | [17] | [11] | [12] | [13] | [14] | [15] | [16]

COc1cnc(OC)n2nc(NS(=O)(=O)c3c(OCC(F)F)cccc3C(F)(F)F)nc12
inactive: [1] | [2] | [3] | [4] | [5] | [7] | [8] | [9] | [10] | [11] | [12] | [13] | [14] | [15] | [16]

CC1COC(Cn2cncn2)(c2ccc(Oc3ccc(Cl)cc3)cc2Cl)O1 (centres undefined)
active: [17] 94.7 µM | [12] 94.4 µM | [13] 105 µM | [16] 64.3 µM
inactive: [1] | [2] | [3] | [4] | [5] | [7] | [8] | [9] | [10] | [11] | [14] | [15]

CCCCOC(=O)c1ccccc1C(=O)OCCCC
inactive: [1] | [2] | [18] | [3] | [4] | [5] | [7] | [8] | [9] | [10] | [11] | [12] | [13] | [14] | [15] | [16]

N#Cc1cc(Br)c(O)c(Br)c1
inactive: [1] | [2] | [3] | [4] | [5] | [6] | [7] | [8] | [9] | [10] | [11] | [12] | [14] | [15]
active: [13] 89.4 µM | [16] 100 µM

O=C(Nc1ccccc1)Nc1ccnc(Cl)c1
inactive: [1] | [2] | [3] | [4] | [5] | [9] | [10] | [12] | [13] | [15]
active: [7] 99.5 µM | [8] 69.9 µM | [11] 84.5 µM | [14] 108 µM | [16] 37.2 µM

COP(=S)(OC)Oc1nc(Cl)c(Cl)cc1Cl
inactive: [1] | [2] | [3] | [4] | [5] | [6] | [7] | [8] | [9] | [10] | [17] | [11] | [12] | [13] | [14] | [15] | [16]

Cc1ccc(-c2c(Cl)nc(C#N)n2S(=O)(=O)N(C)C)cc1
active: [2] 10.5 µM | [7] 100 µM | [13] 78.1 µM
inactive: [1] | [3] | [4] | [5] | [6] | [8] | [9] | [10] | [11] | [12] | [14] | [15] | [16]

COc1nc(C)nc(NC(=O)NS(=O)(=O)c2ccccc2Cl)n1
inactive: [1] | [3] | [4] | [5] | [7] | [8] | [9] | [10] | [17] | [11] | [12] | [13] | [14] | [15] | [16]

O=C(O)COc1nc(Cl)c(Cl)cc1Cl
inactive: [1] | [2] | [3] | [4] | [5] | [7] | [8] | [9] | [10] | [11] | [12] | [13] | [14] | [15] | [16]

CCOC(=O)CC(SP(=S)(OC)OC)C(=O)OCC (centres undefined)
inactive: [1] | [2] | [3] | [4] | [5] | [6] | [7] | [8] | [9] | [10] | [11] | [12] | [13] | [14] | [15] | [16]

COc1nc(C)nc(NC(=O)NS(=O)(=O)c2ccccc2CCC(F)(F)F)n1
inactive: [1] | [3] | [4] | [5] | [7] | [8] | [9] | [10] | [11] | [12] | [13] | [14] | [15] | [16]
